Six1-Eya2 blk: blocks human Six1 binding to Eya2 | Q15475+O00167 | activity change, % (no concentration beside the values) | 0.56% of 360,000 active | AlphaScreen GST-Six1/His-Eya2 binding, biochemical; active compounds read low; in the data active means activity change below about -65%; inconclusive means mostly about -30% to -63%
Target sequence (O00167 whole entry, looked up): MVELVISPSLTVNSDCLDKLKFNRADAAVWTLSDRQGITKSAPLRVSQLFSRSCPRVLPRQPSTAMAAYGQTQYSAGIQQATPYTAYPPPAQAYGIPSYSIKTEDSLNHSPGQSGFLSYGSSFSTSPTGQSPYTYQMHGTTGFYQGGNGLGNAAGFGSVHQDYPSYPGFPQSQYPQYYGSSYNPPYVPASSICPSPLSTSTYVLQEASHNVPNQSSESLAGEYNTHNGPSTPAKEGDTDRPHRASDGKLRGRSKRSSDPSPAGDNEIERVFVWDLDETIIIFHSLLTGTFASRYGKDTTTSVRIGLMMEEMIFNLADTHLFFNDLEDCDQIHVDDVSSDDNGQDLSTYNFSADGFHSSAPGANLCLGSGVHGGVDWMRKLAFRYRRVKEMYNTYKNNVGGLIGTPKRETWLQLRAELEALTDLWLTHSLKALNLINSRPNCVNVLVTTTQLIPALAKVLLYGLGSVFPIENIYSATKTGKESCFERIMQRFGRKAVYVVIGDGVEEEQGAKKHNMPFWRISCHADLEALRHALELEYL
Target sequence (Q15475 whole entry, looked up): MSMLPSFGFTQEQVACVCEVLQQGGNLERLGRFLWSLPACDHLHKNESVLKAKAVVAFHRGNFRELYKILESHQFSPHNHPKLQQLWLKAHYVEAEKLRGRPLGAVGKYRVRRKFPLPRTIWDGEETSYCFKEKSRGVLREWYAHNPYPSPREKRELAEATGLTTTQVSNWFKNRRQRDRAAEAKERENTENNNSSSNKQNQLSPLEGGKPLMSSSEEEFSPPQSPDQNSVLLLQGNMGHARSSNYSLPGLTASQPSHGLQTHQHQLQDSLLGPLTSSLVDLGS
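GST-Six1 + His-Eya2 (5X stock: 250/500 nM); Tris pH 8.0, 300 mM NaCl, 0.05% BSA, 0.02% Tween 20; GSH donor/Ni acceptor beads; 1 h 37 °C dark; AlphaScreen readout.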
KDM4E inh: inhibitors of human JMJD2E histone demethylase. B2RXH2. JMJD2E catalytic domain, FDH-coupled NADH fluorescence (FDH is formaldehyde dehydrogenase). Potency, µM (titrated, usually from 57.1 µM), inactives show at the top dose activity change, negative = inhibition, actives largely listed as inhibitors. 1.6% of 230,000 active. AID 2147; active means well fitted inhibition curve with a large enough effect, not every such curve was filed as active; inconclusive means small, poorly fitted or top-dose-only effect, or another doubt; inactive means no such curve, though single readings can be large or run the other way;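 further: potency means the concentration at half of the fitted maximal effect; 0% = wells with enzyme and -100% = buffer wells without enzyme; nearly all actives have a fitted effect of over 50% in size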
GALK inh: galactokinase (human) inhibition. Potency, µM (doses to about 57.5 µM), for the others: at the highest dose activity change, negative = inhibition, usual class: inhibitors. 0.007% of 270,000 active. Purified GALK, Kinase-Glo residual ATP luminescence. P51570; further: potency means the concentration at half of the fitted maximal effect
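The enzyme phosphorylates galactose (100 uM) using ATP (35 uM); inhibition is detected as higher residual ATP, quantified by bioluminescence after 1 h reaction at room temperature, pH 8.0.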
Apoferritin bind: candidate novel general anesthetic via apoferritin binding. AID 485281. apoferritin/1-aminoanthracene competitive binding, fluorescence. 0.074% of 350,000 active. Potency, µM (highest dose often 77.5 µM), inactives show at the top dose activity change, negative = displacement, actives largely listed as inhibitors. P02791; further: potency means the concentration at half of the fitted maximal effect; nearly all actives have a fitted effect of over 20% in size
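Steps: apoferritin (10 uM) was premixed with half-saturated 1-AMA in PBS, compounds were pin-transferred, plates stood 10 min at room temperature, fluorescence was read at 380/535 nm, and curves were fitted with a Hill equation.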
Eya2 phos inh: Eya2 (human) phosphatase inhibition; O00167; recombinant Eya2, OMFP fluorescence dephosphorylation (OMFP is methylfluorescein phosphate); Potency, µM (titrated, usually from 76.9 µM), for the others: at the top dose activity, negative = inhibition, hits mostly inhibitors; 0.006% of 330,000 active; AID 488837; further: potency means the concentration at half of the fitted maximal effect
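Eya2 protein (added as 0.2 uM solution) was preincubated with compound for 10 min at ambient temperature in 50 mM HEPES pH 7.5, 50 mM NaCl, 5 uM MgCl2, 0.05% BSA, 1 mM DTT. OMFP (added at 50 uM) then reacted 10 min; fluorescence read at 485/525 nm.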
CtBP-E1A blk: CtBP/E1A binding inhibition; activity change, % (test concentration not listed); AID 651724; AlphaScreen GST-E1A/His-CtBP binding, 1536-well; active compounds read low; 0.49% of 340,000 active; in the data active means activity change below about -65%; inconclusive means mostly about -30% to -63%
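Steps: dispense buffer (Tris pH 8.0, NaCl 300 mM, TCEP 1 mM, BSA, Tween 20); add 5X protein mix (GST-E1A, His-CtBP, 125 nM each); pin 23 nL compound; 2 h at 37 °C, dark; add 5X beads (50 ug/mL); 1 h; read.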
* marks the source's active call; other numbers are inactive results; ? = inconclusive; · = no result given; [ ] = remark or other dose. The entries come from a sample that favours hits as a whole. Unless noted, the call rests on the fitted dose curve; in most records, active means well fitted curve in the direction sought with a large enough effect; inconclusive means small, poorly fitted or top-dose-only effect, or another doubt; inactive means no such curve, though single readings can be large; an effect the other way counts as inactive or inconclusive. Unless noted, on the % scale 0 is the no-effect control and ±100 the full control effect.

SMILES | Six1-Eya2 blk | KDM4E inh | GALK inh | Apoferritin bind | Eya2 phos inh | CtBP-E1A blk
Cc1ccc(/C=C2\SC(=S)N(c3cccnc3)C2=O)o1 | -6 | 11µM* | 1% | -4% | 2% | -12
CN(C)c1ccc2c(-c3ccccc3)c3ccc(=[N+](C)C)cc-3oc2c1 | · | · | · | -12% | · | ·
Cc1cc(C)c2c(=O)n(CC(=O)NC3CCCC3)sc2n1 | 6 | ? | 1% | 1% | -11% | 1
Cc1cccc(-c2ccc3ncnc(NCc4cc(C)cs4)c3c2)c1 | · | · | · | · | -18% | ·
COC(=O)[C@H]1C(OC)[C@@H](OC(=O)c2cc(OC)c(OC)c(OC)c2)C[C@@H]2CN3CCc4c([nH]c5cc(OC)ccc45)[C@H]3C[C@H]21 (stereo not given in full) | · | ? | · | 0% | · | ·
O=C(N/N=C/c1cccc(O)c1)c1ccccc1O | -1 | -5% | 0% | -5% | -6% | -14
COc1ccc(Nc2c([N+](=O)[O-])ccc3c2=NC2(CCCCC2)N=3)cc1 | -78* | ? | 0% | ? | -5% | -76*
CC1=C(C(=O)OCc2ccc(C)cc2)C(c2cccc(F)c2F)CC(=O)N1 (stereo not given) | · | · | · | 4% | · | ·
CC(Oc1ccccc1F)C(=O)NCC1(N2CCOCC2)CCCCC1 (stereo not given) | · | · | · | -2% | · | ·
COc1ccc(NC(=O)CSc2nnc(-c3ccncc3)n2-c2ccccc2)cc1 | · | · | · | 3% | · | ·
O=C(CSCC(=O)NN=Cc1ccccc1O)NN=Cc1ccccc1O | -83* | · | · | · | · | -4
Cc1ccc(NC2=C(N3CCCCC3)C(=O)c3ccccc3C2=O)cc1 | ? | 1% | 0% | ? | 2% | 6
C=CCn1c(CNc2ccccc2)nnc1SCC(=O)N/N=C/c1ccccc1O | -72* | 14µM* | 1% | -16% | -5% | ?
O=C(NCCCN1CCOCC1)C(=O)N/N=C/c1ccccc1O | -75* | 11µM* | -1% | 0% | -7% | ?
c1nc2nc(Nc3ccc(N4CCOCC4)cc3)nc(NC3CCCCC3)c2[nH]1 | · | · | · | -11% | · | ·
O=C(N/N=C/c1cc(Cl)ccc1O)c1ccncc1 | -92* | 13µM* | 5% | 5% | 4% | -95*
C#CCOCCOCCOCCNc1nc(N2CCN(C(=O)CCCCCCCCCCNC(=O)[C@H]([C@@H](C)CC)n3cc(CCCCCN)nn3)CC2)nc(N2CCN(C(=O)CCCCCCCCCCNC(=O)[C@@H]([C@H](C)O)n3cc(C)nn3)CC2)n1 | 2 | · | · | · | 28µM* | -9
Cc1cc(N(C)C)ccc1N=Nc1ccc2ncccc2c1 | -83* | -25% | 3% | ? | -4% | ·
O=C(CN1C(=O)CCC1=O)Nc1nc(-c2ccccn2)cs1 | -88* | ? | 2% | -2% | 19% | ?
O=C(Nc1ccccc1O)c1ccc(NC(=O)C2CC2)cc1 | -4 | · | 5% | -10% | 13% | -10
COc1ccc(C2CC(=O)N3CN(c4ccccc4F)CSC3=C2C#N)cc1OC (stereo not given) | -4 | 28µM* | 0% | -5% | -1% | 1
CCCCC1=CC2=C(c3ccco3)C(=O)C(C)(OC(=O)c3ccc(Cl)nc3)C(=O)C2=CO1 (stereo not given) | · | -5% | · | · | · | ·
CCCC(=O)NC(c1ccccc1OC)c1ccc2cccnc2c1O (stereo not given) | -88* | 32µM* | 2% | -12% | -6% | -84*
O=C(CSc1nnc2c(n1)[nH]c1ccccc12)Nc1ccc(S(=O)(=O)Nc2ncccn2)cc1 | -76* | -1% | 4% | -11% | 10% | ·
CCSS(=O)(=O)c1cccc2cccnc12 | -91* | 3.2µM* | -1% | -4% | 2% | -90*
SMILES | Six1-Eya2 blk | KDM4E inh | GALK inh | Apoferritin bind | Eya2 phos inh | CtBP-E1A blk
CCCn1c(CNc2ccccc2O)nc2ccccc21 | ? | 14µM* | -2% | -3% | 7% | ?
CC(C(=O)O)N1C(=O)/C(=C/c2cccn2C)SC1=S (stereo not given) | -6 | -22% | 0% | -4% | 2% | 4
Clc1ccccc1CN1CCC(Cc2ccccc2)CC1 | 5 | -1% | 1% | 4% | 1% | -4
NNC(=O)c1cc(-c2cccs2)nc2ccccc12 | -10 | ? | -2% | 7% | -4% | ·
O=C(Oc1c(Cl)cc(Cl)c2cccnc12)c1cccs1 | -67* | -7% | -2% | ? | -19% | -82*
CCc1ccc(CNC(=O)Cn2nc(C)c3nn(-c4ccc(Cl)cc4)c(C)c3c2=O)cc1 | · | · | · | -1% | · | ·
O=C1CSC(=S)N1/N=C/c1cc(Br)ccc1O | · | · | -8% | -1% | -15% | ·
C=CCc1cccc(/C=N/NC(=O)C[n+]2ccccc2)c1O | -89* | · | · | 5% | 2% | -91*
CCc1ccc(CNC(=O)c2ccc(CSc3nc4ccncc4n3Cc3ccccc3)cc2)cc1 | · | · | · | 59% | · | ·
O=C(Oc1c(CN2CCOCC2)cc(Cl)c2cccnc12)c1cccs1 | -84* | 25µM* | 10% | -11% | 5% | -86*
O=C1CN(/N=C\c2ccc([N+](=O)[O-])o2)C(=O)N1 | · | -28%[25.5 µM] | · | 1%[29.3 µM] | · | ·
CC1CCCN(S(=O)(=O)c2ccc(NC(=O)c3cccc(-n4cnnn4)c3)cc2)C1 (stereo not given) | -2 | -3% | -3% | 14µM* | 1% | -1
Cc1ccc2nc(NC(=O)c3ccccn3)sc2c1 | -73* | -17% | -1% | -11% | -7% | ?
COc1cc(/C=N\NC(=O)CNC(=O)C2COc3ccccc3O2)ccc1O (stereo not given) | 6 | -11% | 1% | ? | -1% | 0
Oc1ccccc1C=NN=Cc1c(O)ccc2ccccc12 | 30 | · | · | · | · | 0
COc1cc(OC)c(-c2c3cc(O)c(=O)cc-3oc3cc(O)c(O)cc23)cc1OC | ? | 5µM* | 2% | 6% | ? | 0
COc1cc(/C=N/n2c(-c3ccccc3)n[nH]c2=S)ccc1O | 0 | 25µM* | -2% | -17% | 7% | 6
CC(C)CCNC(=O)[C@@H](c1ccccc1)N1Cc2ccccc2C1=O | · | · | · | -6% | · | ·
C/C(=N/O)c1ccccn1 | ? | 18µM* | 1% | 0% | -19% | ?
CN=c1scc(-c2ccc(F)cc2)n1/N=C/c1ccc(O)c(O)c1 | ? | 28µM* | 0% | 2% | 0% | -27
CC1CN(c2ccc(Cl)cc2)c2nc3c(c(=O)n(CC(=O)O)c(=O)n3C)n2C1 (stereo not given) | · | · | · | -2% | · | ·
CC1CCN(c2nc(-c3cccnc3)nc3scc(-c4ccccc4)c23)CC1 | 1 | ? | -1% | -8% | -14% | -3
CC1CCC2C(=O)N3C(CCC(C)[C@@H]3c3cccc(N4CCOCC4)c3)C(=O)N2C1c1cccc(Br)c1 (stereo not given in full) | · | · | · | 7%[15.3 µM] | · | ·
O=C1c2ccccc2C(=O)c2c(Nc3ccc(CCO)cc3)ccc(O)c21 | -83* | -26% | · | -15% | 2% | ·
COc1ccc(CCNc2nc(-c3ccncc3)cs2)cc1OC | -11 | -13% | -2% | -4% | -24% | -20
C[C@@H]1[C@H](C)CC[C@@]2(C(=O)O)CC[C@]3(C)C(=CC[C@H]4[C@@]5(C)CC[C@@H](O)C(C)(C)[C@@H]5CC[C@@]43C)[C@@H]12 | · | 0%[25.5 µM] | · | -14%[29.3 µM] | · | ·

Source: PubChem
